Sampled rows, rich in hits. Any-hit rate of the full collection: about 5.5%.
FBPA coupling cs = inhibits coupling enzyme system, counter-screen for aldolase hits. activity change, negative = inhibition, % at 58.2 µM, hits read low. coupling enzyme system counterscreen, AmpLite Red fluorescence. actives 0.67% (n = 290,000). AID 2472; in the data active = activity change below about -30%
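Counterscreen of the coupled detection system alone, without aldolase: glyceraldehyde-3-phosphate coupling enzymes plus AmpLite Red readout. Compounds at 57.5 uM final, 10 min RT preincubation, 20 min RT reaction, fluorescence 525/598 nm.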
Giardia killer = kills Giardia lamblia | activity change, % at 7.66 µM, hits read low | actives 0.15% (n = 340,000) | Giardia lamblia trophozoite viability | AID 540267; in the data active = activity change below about -80%; inconclusive = between about -30% and that limit;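 note: parasites exposed to compound for two days anaerobically before the ATP read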
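Luminescence from cellular ATP indicates surviving trophozoites (100 cells/well) following 48 hrs anaerobic compound treatment at 37 deg C; signal develops 15-30 min at room temperature.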
Sfp PPTase inh = blocks B. subtilis Sfp PPTase activity. Biochemical Sfp PPTase activity, qHTS. Potency, µM, for inactives: largest response in the series, negative = inhibition, most hits filed as inhibitors. actives 3.5% (n = 310,000). AID 1490;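 note: the enzyme is Sfp with the accession as filed and its product quenches rhodamine fluorescence; potency is the fitted concentration of half-maximal effect; 0% = enzyme reaction without inhibitor and -100% = no enzyme wells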
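Fluorescence-quenching assay: 15 nM Sfp-PPTase preincubated 15 min at room temperature with compound, then 5 uM rhodamine-CoA and 12.5 uM BHQ-2-labelled YbbR peptide added. Fluorescence (ex 525/em 598 nm) read at start and after 30 min; difference gives rate.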
ELG1 DNA repair = blocks ELG1-dependent DNA repair in HEK293T cells | Potency, µM (top dose mostly 46.1 µM), for the others: top-dose activity change, negative = inhibition, most hits filed as inhibitors | actives 2.3% (n = 330,000) | AID 504467 | HEK293T ELG1-luciferase reporter, luminescence, 16 h; DNA damage induced by 5-fluorouridine; note: potency is the fitted concentration of half-maximal effect; nearly all actives have a fitted effect of over 55% in size
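HEK293T cells expressing luciferase-tagged ELG1 (2,000/well) received 5-Fluorouridine plus compound or DMSO for 16 hr at 37 °C. Luciferase was read by ONE-Glo luminescence after 30 min at room temperature.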
* hit, by the source's call; ? = inconclusive; · = no result given; ! = not confirmed by another sample. Unless noted, calls come from the whole dose curve; as a rule, active = well fitted curve in the direction sought with a large enough effect; inconclusive = small, poorly fitted or top-dose-only effect, or another doubt; inactive = no such curve, though single readings can be large; an effect the other way counts as inactive or inconclusive. Unless noted, % is set by controls: 0 for no effect and ±100 for the full control effect.

SMILES	FBPA coupling cs	Giardia killer	Sfp PPTase inh	ELG1 DNA repair
O=C(Nc1ccc(CN2CCS(=O)(=O)CC2)cc1)c1ccc(Cl)cc1	-0.6	3.3	2.6%	10.3µM*
COc1cc(C2NC(=O)C(C#N)=C(Nc3cccc(C)c3)S2)ccc1O (stereo not given)	7.5	6.7	20µM*	7.3%
Cc1cc(C(=O)CSc2nnnn2-c2ccccc2)c(C)n1-c1ccc2c(c1)OCO2	0.3	-16.7	-14.6%	-3.2%
C/C(=N\NC(=O)C12CCC(C)(C(=O)O1)C2(C)C)c1ccccc1O (stereo not given)	-0.3	10.4	-7.7%	20.6µM*
COc1cccc(NC(=O)CSc2nc3n[nH]c(C)c3c(=N)n2-c2cccc(OC)c2)c1	-1.1	12.7	13.5%	?
CC(=O)c1ccc(OCC(O)CN2CCN(c3ccc(F)cc3)CC2)cc1 (stereo not given)	0.4	-3.2	12.0%	?
CCCCOc1ccc(C(=O)Nc2cccc(-n3cnnn3)c2)cc1OC	3.2	-21.5	-3.8%	2.2%
COc1ccccc1Nc1nc(-c2ccc3c(c2)NC(=O)CO3)cs1	-6.4	8.1	-13.1%	?
CCOC(=O)N1CCN(S(=O)(=O)c2ccc(C(=O)Nc3nc4ccccc4s3)cc2)CC1	-0.1	12.1	-3.0%	-14.7%
CC(C)=NNc1nc2sc3c(c2c(=O)[nH]1)CC(C)(C)OC3	-0.2	8.0	15.8µM*	7.0%
FC(F)(F)c1ccccc1-c1nc(N2CCOCC2)c2ccccc2n1	-0.1	·	10.0%	·
CCN(CC)S(=O)(=O)c1ccc(N2CCOCC2)c(NC(=O)c2c3c(nc4ccccc24)CCC3)c1	-0.6	10.4	15.2%	13µM*
Cc1cc(NC(=O)C(C)Sc2nc(-c3ccccc3)cc(=O)[nH]2)no1 (stereo not given)	7.0	27.6	-4.4%	-1.0%
CCC[C@@H]1CC2=CC(=O)CC[C@]2(C)[C@H]2CC[C@@]3(C)[C@@H](CC[C@@]34CCC(=O)O4)[C@H]12	0.6	·	?	·
CCCNC(=O)c1nnsc1S(=O)c1ccc(Cl)cc1 (stereo not given)	-0.1	-1.4	20µM*	26.1%
CCCn1c(N)c(C(=O)CSc2nc3ccccc3s2)c(=O)[nH]c1=O	0.4	9.4	9.5%	?
O=C(/C(=C\c1ccccc1)c1nc2ccccc2[nH]1)c1ccc(Cl)cc1	4.1	-6.4	3.9%	?
COc1ccc(NC(=O)CCC(=O)N2CCC(c3ccccc3)=N2)cc1S(=O)(=O)N1CCCCC1	·	-20.2	·	·
CCC(=O)Nc1ccc(-c2ccc(N3CCC(C)CC3)nn2)cc1	0.6	23.4	0.3%	?
CCS(=O)(=O)N1CCC(NC(=O)C(Cc2cc(OC)ccc2OC)NC(C)=O)CC1 (stereo not given)	2.1	6.6	4.9%	-1.4%
COc1ccc(Nc2nc(-c3sc(N)nc3C)cs2)cc1	-12.1	-21.0	17.8µM*	?
NC(=O)c1nsc(C(=O)N(Cc2ccco2)C(C(=O)NCc2ccc(F)cc2)c2ccc(O)cc2)c1N (stereo not given)	-1.4	3.8	-0.8%	11.6µM*
Oc1ccc2oc3c(c2c1C=NCc1ccncc1)CCCC3	-35.5*	11.5	50.1µM*	12.1%
CC1CSc2ccccc2NC1=S (stereo not given)	-5.0	-2.8	-10.8%	0.6%
c1ccc(-c2nc(-c3ccccn3)nc(-c3ccccn3)n2)nc1	-0.3	-4.8	?	?
SMILES	FBPA coupling cs	Giardia killer	Sfp PPTase inh	ELG1 DNA repair
CSc1ccccc1C(=O)N1CCN(c2cccc(Cl)c2)CC1	0.7	-5.6	-2.2%	20.6µM*
CC1CC2OC(=O)C3(C)CCCC(C)(C23)C1(O)CCc1ccoc1 (stereo not given)	0.2	2.5	19.2%	14.6µM*
Cc1nc2sc3c(c2c(=O)[nH]1)CCC3	0.8	1.9	-1.1%	12.9%
COc1ccc(N2Cc3ccc(C(=O)N/N=C\c4ccc(O)cc4O)cc3C2)cc1	0.1	·	-12.5%	?
COc1ccc(-c2c(=O)n(OCc3ccccn3)c3ccccc3[n+]2[O-])cc1OC	-3.0	15.5	-3.6%	13µM*
Cc1nn(-c2ccccc2)c(C)c1/C=N/NC(=O)c1cc(C23CC4CC(CC(C4)C2)C3)[nH]n1	0.8	23.6	16.9%	16.4µM*
COC(=O)c1ccc(COc2cccc3c2CCN(Cc2ccccc2)C3=O)o1	2.0	6.2	-17.5%	23.1µM*
